Data reported in PubChem BioAssay AID1159580 (chemical genetic matrix, 2015).
“And” between values parts separate entries of the source, which are not always exact repeats. Equal values may be shown once. About 2,000 (36%) of roughly 5,500 compounds were called active. Not shown: some 18% with an inconclusive outcome. Cut-off read from the data, not from the text of the source: active = normalized growth mostly below about 0.91 (no sharp cut-off); inconclusive = no clear call, values can overlap the other calls; inactive = mostly above about 0.92. This is one part of the list.

Experiment: chemical genetic growth profiling, strain panel (AID 1159580);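 note: tested at 20 µM; growth read once vehicle control cultures reached saturation at 30 °C; 1 = growth at the plate median or of vehicle wells; lower values mean less growth of the strain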
Details: S. cerevisiae deletion strains, growth OD

Measured: normalized growth

COC(=O)C1=CCCN(C)C1
inactive: locus YAL013W, strain DEP1, stronger effect = lower value 1 and 1.01 | locus YAL021C, strain ccr4, stronger effect = lower value 1.03 | locus YAL026C, strain drs2, stronger effect = lower value 1.02 | locus YAL030W, strain snc1, stronger effect = lower value 1 | locus YAL040C, strain CLN3, stronger effect = lower value 0.997 | locus YBL061C, strain skt5, stronger effect = lower value 1.02 | locus YBR009C, strain hhf1, stronger effect = lower value 0.986 | locus YBR021W, strain FUR4, stronger effect = lower value 1 | locus YBR023C, strain chs3, stronger effect = lower value 1.02 | locus YBR171W, strain sec66, stronger effect = lower value 1.02 | locus YBR229C, strain ROT2, stronger effect = lower value 0.954 | locus YBR231C, strain swc5, stronger effect = lower value 0.999 | locus YBR279W, strain paf1, stronger effect = lower value 1.02 | locus YCL011C, strain gbp2, stronger effect = lower value 1.01 | locus YCL016C, strain dcc1, stronger effect = lower value 1.02 | locus YCL029C, strain bik1, stronger effect = lower value 0.983 | locus YCL069W, strain vba3, stronger effect = lower value 0.988 | locus YCR088W, strain abp1, stronger effect = lower value 1.01 | locus YDL005C, strain med2, stronger effect = lower value 0.998 | locus YDL035C, strain GPR1, stronger effect = lower value 0.993 | locus YDL040C, strain nat1, stronger effect = lower value 0.993 | locus YDL074C, strain BRE1, stronger effect = lower value 0.99 | locus YDL101C, strain DUN1, stronger effect = lower value 0.976 | locus YDL134C, strain PPH21, stronger effect = lower value 0.969 | locus YDL185W, strain tfp1, stronger effect = lower value 0.992 | locus YDL192W, strain arf1, stronger effect = lower value 0.983 | locus YDR001C, strain nth1, stronger effect = lower value 1 | locus YDR069C, strain doa4, stronger effect = lower value 0.993 | locus YDR101C, strain arx1, stronger effect = lower value 0.989 | locus YDR137W, strain rgp1, stronger effect = lower value 1.02 | locus YDR150W, strain NUM1, stronger effect = lower value 0.973 and 1.01 | locus YDR159W, strain sac3, stronger effect = lower value 0.94 | locus YDR162C, strain NBP2, stronger effect = lower value 0.991 | locus YDR195W, strain ref2 0.956 | locus YDR297W, strain sur2, stronger effect = lower value 1 | locus YDR318W, strain mcm21, stronger effect = lower value 0.99 | locus YDR334W, strain swr1, stronger effect = lower value 1 | locus YDR335W, strain msn5, stronger effect = lower value 1.02 | locus YDR388W, stronger effect = lower value 0.994 | locus YDR392W, strain spt3, stronger effect = lower value 0.977 | locus YDR502C, strain sam2, stronger effect = lower value 1 | locus YEL003W, strain gim4, stronger effect = lower value 0.997 | locus YEL037C, strain rad23, stronger effect = lower value 1.02 | locus YEL061C, strain CIN8 (second series), stronger effect = lower value 0.988 | locus YEL061C, strain CIN8, stronger effect = lower value 0.991 | locus YER002W, strain NOP16, stronger effect = lower value 0.986 | locus YER015W, strain faa2, stronger effect = lower value 1 | locus YER016W, strain bim1, stronger effect = lower value 1.02 | locus YER110C, stronger effect = lower value 0.969 | locus YER111C, strain swi4, stronger effect = lower value 1.01 | locus YER155C, strain BEM2 (second series), stronger effect = lower value 0.984 | locus YER155C, strain BEM2, stronger effect = lower value 1.02 | locus YER167W, strain BCK2, stronger effect = lower value 0.995 | locus YFR010W, strain ubp6, stronger effect = lower value 0.984 | locus YGL078C, strain dbp3, stronger effect = lower value 0.988 | locus YGL086W, strain mad1, stronger effect = lower value 0.994 | locus YGL167C, strain pmr1, stronger effect = lower value 1.01 | locus YGL173C, strain kem1, stronger effect = lower value 0.976 | locus YGL227W, strain vid30, stronger effect = lower value 0.998 | locus YGL240W, strain doc1, stronger effect = lower value 0.974 | locus YGL248W, strain PDE1, stronger effect = lower value 0.978 | locus YGL253W, strain hxk2, stronger effect = lower value 1.02 | locus YGR078C, strain PAC10, stronger effect = lower value 0.991 | locus YGR135W, strain pre9, stronger effect = lower value 0.983 | locus YGR229C, strain SMI1, stronger effect = lower value 1 | locus YGR252W, strain gcn5, stronger effect = lower value 0.945 | locus YHR013C, strain ard1, stronger effect = lower value 1.03 | locus YHR027C, strain rpn1, stronger effect = lower value 0.996 | locus YHR030C, strain SLT2, stronger effect = lower value 0.986 and 0.989 | locus YHR079C, strain IRE1 (second series), stronger effect = lower value 0.994 | locus YHR079C, strain IRE1, stronger effect = lower value 1.05 | locus YHR094C, strain hxt1, stronger effect = lower value 0.996 | locus YHR129C, strain ARP1, stronger effect = lower value 0.993 | locus YHR142W, strain chs7, stronger effect = lower value 1.03 | locus YHR200W, strain rpn10, stronger effect = lower value 0.989 | locus YIL066C, strain RNR3, stronger effect = lower value 0.982 | locus YIL073C, strain SPO22, stronger effect = lower value 0.935 | locus YIL125W, strain kgd1, stronger effect = lower value 0.995 | locus YIR030C, strain dcg1, stronger effect = lower value 0.98 | locus YJL092W, strain hpr5, stronger effect = lower value 1.01 | locus YJL095W, strain BCK1 (second series), stronger effect = lower value 1.01 | locus YJL095W, strain BCK1, stronger effect = lower value 1.02 and 1 | locus YJL115W, strain asf1, stronger effect = lower value 1.02 | locus YJL129C, strain trk1, stronger effect = lower value 1.04 | locus YJL134W, strain LCB3, stronger effect = lower value 0.985 | locus YJL154C, strain vps35, stronger effect = lower value 0.996 | locus YJL164C, strain tpk1, stronger effect = lower value 0.998 | locus YJL166W, strain qcr8, stronger effect = lower value 0.998 | locus YJL168C, strain set2, stronger effect = lower value 1 | locus YJL187C, strain SWE1 (second series), stronger effect = lower value 0.973 | locus YJR043C, strain POL32, stronger effect = lower value 1 | locus YJR066W, strain TOR1, stronger effect = lower value 0.968 | locus YJR075W, strain HOC1, stronger effect = lower value 0.99 and 1.01 | locus YKL009W, strain mrt4, stronger effect = lower value 0.999
